PAX8 reporter – lowers PAX8-driven luciferase in RMG-I cells. 1.2% of 360,000 active. AID 652154. inhibition, % at 12.6 µM. RMG-I TPO-luciferase reporter, SteadyGlo, 24 h;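 active means mean replicate inhibition at least 60% with every replicate also reaching 60%; inconclusive means only one of the two criteria is met; inactive means mean below 60% and not all replicates reaching 60%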;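 further: luciferase light reporting Pax8 driven TPO promoter activity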
TWEAK Fn14 block – inhibitors of TWEAK-Fn14 interaction signaling; inhibition, % at 10 µM; 2% of 360,000 active; TWEAK-stimulated Fn14 reporter cells, luciferase luminescence, 8 h; in the data active means inhibition above about 50%
LMP1 NFkB inh – Epstein-Barr LMP1 NF-kappaB reporter inhibition. LMP1-induced NF-kappaB luciferase reporter cells, luminescence. inhibition, % at 12.5 µM. 0.69% of 350,000 active; in the data active means inhibition above about 41%; inconclusive means no clear call, values can overlap the other calls
EWS-Fli block – EWS/Fli transcriptional activity inhibition; A673 NR0B1-luciferase reporter, viability-normalised; inhibition, % at 12.6 µM; 0.67% of 350,000 active; AID 651661;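 active means mean inhibition of at least 50% after viability correction, with every replicate also passing that limit; inconclusive means mean reaches 50% but only one of two replicates passes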;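 further: firefly luciferase signal divided by Alamar Blue viability fluorescence both relative to DMSO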
LGR2 inh – inhibitors of bursicon-induced Drosophila LGR2 receptor cAMP signaling; AID 720647; inhibition, % at 9.99 µM; 0.35% of 380,000 active; HEK293 LGR2, CRE-luciferase, bursicon-stimulated, 4 h;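 active means drop in luminescence signal, shown as inhibition above about 50% in the replicate tests, limit read from the data, passing the limit was not always enough; inconclusive means probably only some replicates passing the limit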;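 further: agonist challenge used bursicon conditioned medium at about half maximal strength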
TROY NFkB inh – blocks TROY-dependent signaling in reporter cells | Q293 LMP1-TROYcd NF-kB luciferase reporter, 4 h | inhibition, % at 10 µM | 0.98% of 360,000 active | AID 1347056;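 active means compounds whose plate-normalised and pattern-corrected inhibition of the luciferase reporter signal at the single screening dose is 50% or more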
Numbers stand for hits; - = inactive; ? = inconclusive; . = not tested or not shown. Most compounds without a hit are left out; they make up all but 3.1% or so of the library.

SMILES	PAX8 reporter	TWEAK Fn14 block	LMP1 NFkB inh	EWS-Fli block	LGR2 inh	TROY NFkB inh
C[C@@H]1CN([C@@H](C)CO)C(=O)Cc2cc(NS(C)(=O)=O)ccc2O[C@H]1CN(C)Cc1ccc(C(F)(F)F)cc1	-	.	.	-	-	.
CCN(CC)c1nc(Oc2ccc(C(=O)OC)cc2)nc(N2CCOCC2)n1	-	-	52	-	-	-
CCOC(=O)[C@@H]1[C@H]2COc3cc(OC)ccc3[C@H]2N2C(=O)N(c3ccc(C(F)(F)F)cc3)C(=O)[C@]12C	-	74.4	-	-	-	-
CCOCCCNC(=O)C1CCN(C(=O)N(C)C)CC1	.	-	-	-	-	-
C[C@@H]1CCCCO[C@@H](CN(C)C(=O)C2CCCCC2)[C@H](C)CN([C@@H](C)CO)C(=O)c2cc(NC(=O)Nc3ccc4c(c3)OCO4)ccc2O1	.	.	.	-	-	.
Cc1noc(C)c1S(=O)(=O)Nc1ccc2c(c1)C(=O)N([C@H](C)CO)C[C@H](C)[C@@H](CN(C)C(=O)Nc1ccc(F)cc1)OCCCC[C@H](C)O2	-	.	.	-	-	.
CCOC(=O)C1CCN(C(=O)/C=C/c2ccccc2OC)CC1	-	59	-	.	.	-
COc1ccc2c3c(n(C)c2c1)[C@@H](CO)N(C(=O)CC1CC1)CC31CN(Cc2ccccc2)C1	-	.	.	-	-	.
CCOc1ccccc1NC(=O)CSc1nc2nc(-c3cccs3)cc(C(F)(F)F)c2c(=O)[nH]1	-	-	-	-	-	62.7
C[C@H]1CN([C@@H](C)CO)C(=O)CCCn2nncc2CO[C@@H]1CN(C)C(=O)Nc1cccc2ccccc12	-	53	-	-	-	-
C=CCN(CC=C)C(=S)NC(=O)/C=C/c1ccc(C)cc1	-	63	-	.	-	-
COC(=O)c1c(NC(=O)C(C)(C)C)sc2c1C(C(=O)OC)CC2 (stereo unspecified)	-	-	-	.	.	-
O=C(c1cccs1)c1ccc(-c2cccs2)s1	.	60.9	-	.	61.8	-
C[C@H](CO)N1C[C@H](C)[C@@H](CN(C)S(=O)(=O)c2ccc(Cl)cc2)Oc2ccc(NC(=O)CCC(F)(F)F)cc2CC1=O	-	.	.	-	-	.
CCS(=O)(=O)N1[C@@H](CO)[C@H](c2ccccc2)C12CN(C(=O)C1CC1)C2	.	.	.	-	-	.
CNC(=O)c1sc(N2N=C3/C(=C/c4ccccc4)CCCC3C2c2ccccc2)nc1C (stereo unspecified)	.	58	-	-	-	-
COc1ccc(-c2cc(=Nc3ccc(C(=O)O)cc3)c3cc(C)ccc3o2)cc1	-	72	-	-	53	-
CC1=NOC(=O)/C1=C/c1ccc(-c2ccc(Cl)cc2)o1	.	73	-	.	.	78
CCOc1ccc(NC(=O)Nc2ccc3c(c2)N(C)C(=O)CS3)cc1	-	-	-	-	-	-
O=C(C[C@H]1CC[C@@H](NC(=O)Cc2ccccn2)[C@@H](CO)O1)NCCc1ccncc1	-	.	.	-	-	.
COc1ccc(-n2ncc3c(NCCCN4CCOCC4)ncnc32)cc1	.	74	-	.	-	59
COc1ccc(OC)c(S(=O)(=O)NC(C)CCc2ccccc2)c1 (stereo unspecified)	-	-	51	-	-	-
COc1cc(C2c3[nH]c4ccccc4c3CC3COC(=O)N32)cc(OC)c1O (stereo unspecified)	.	-	-	64	-	-
O=C(NCC[C@H]1CC[C@H](NS(=O)(=O)c2cccc(F)c2)[C@H](CO)O1)c1cnccn1	-	.	.	-	-	.
Cc1ccc2oc(-c3cccc(NC(=S)NC(=O)/C=C/c4ccco4)c3)nc2c1	.	90.4	-	.	-	77.0
SMILES	PAX8 reporter	TWEAK Fn14 block	LMP1 NFkB inh	EWS-Fli block	LGR2 inh	TROY NFkB inh
Cc1nc2sc(-c3ccccc3)cc2c(=O)n1-n1cccc1	.	-	-	.	.	-
Cc1cc(C(=O)COC(=O)c2ccc[nH]c2=O)c(C)n1-c1ccccc1F	-	59	-	-	-	-
Oc1ccccc1CNc1ccc(Br)cn1	.	90	-	.	.	-
C[C@H](CO)N1C[C@H](C)[C@H](CN(C)Cc2ccc(C(F)(F)F)cc2)Oc2c(NS(=O)(=O)c3cccs3)cccc2C1=O	-	.	.	-	-	.
O=C(C[C@@H]1CC[C@@H]2[C@H](COC[C@@H](O)CN2C(=O)Cc2ccccc2)O1)NC1CCCC1	-	.	.	-	-	.
OC[C@H]1O[C@@H](n2cnc3c(NC4CCCC4)ncnc32)[C@H](O)[C@@H]1O	-	-	-	-	.	-
C[C@H](NC(=O)C[C@H]1CC[C@H](NC(=O)C2CCC2)[C@H](CO)O1)c1ccccc1	-	.	.	-	-	.
C[C@@H]1CCCCO[C@H](CN(C)S(=O)(=O)c2cccs2)[C@@H](C)CN([C@@H](C)CO)C(=O)c2cc(NC(=O)Nc3ccc(C(F)(F)F)cc3)ccc2O1	75	.	.	-	-	.
Cc1ccc(N=c2oc3cc(O)ccc3cc2C(N)=O)cc1	-	61.0	-	.	.	-
O=S(=O)(c1ccc(OC(F)(F)F)cc1)N1CCC(O)(c2cccc(C(F)(F)F)c2)CC1	-	-	-	-	-	58.4
COc1ccc(CN(C)C[C@H]2OCCCC[C@H](C)Oc3ccc(NC(=O)c4ccncc4)cc3C(=O)N([C@H](C)CO)C[C@H]2C)cc1	-	.	.	-	-	.
CC(C)NC(=O)N(C)C[C@@H]1Oc2ccc(N(C)C)cc2CC(=O)N([C@@H](C)CO)C[C@H]1C	-	.	.	.	-	.
O=[N+]([O-])c1ccc(CSc2nnc(Cc3ccccc3)o2)cc1	-	-	-	-	-	-
O=C(C[C@@H]1CC[C@H]2[C@@H](COC[C@@H](O)CN2S(=O)(=O)c2ccccc2)O1)NCc1ccc(-c2ccccc2)cc1	-	.	.	-	-	.
N#C[C@H]1[C@@H](c2ccc(C#CCC3CCCC3)cc2)[C@@H](CO)N1C(=O)c1ccccn1	74	.	.	-	-	.
CCC(=O)N[C@H]1C=C[C@H](CC(=O)NCc2cc(F)cc(F)c2)O[C@H]1CO	-	.	.	-	-	.
C[C@H](CO)N1C[C@H](C)[C@H](CN(C)S(=O)(=O)c2cccs2)Oc2ccc(NC(=O)Nc3ccc4c(c3)OCO4)cc2C1=O	.	.	.	-	-	.
O=C(NCCc1ccccc1)c1ccc2c(c1)OCCO2	.	99	84	90	102	83
C=CC[C@]12C=C(OC)C(=O)C(OC)=C1O[C@@H](c1ccc3c(c1)OCO3)[C@H]2C	.	-	-	-	-	-
CN(C)CC(=O)N[C@H]1CC[C@@H](CC(=O)O)O[C@H]1CO	.	.	.	-	-	.
NC(=O)C1CCN(C2=C(Cl)C(=O)c3ccccc3C2=O)CC1	.	-	78	.	.	-
CN=c1scc(-c2ccco2)n1/N=C/c1ccc(O)c(O)c1	-	-	-	-	-	-
COc1ccc(Oc2ccc(/C=C/C(=O)c3ccc(O)cc3)cc2[N+](=O)[O-])cc1	-	69	-	75	.	77
CCS(=O)(=O)N1[C@@H](CO)[C@H](c2ccccc2)C12CN(C(=O)C1CCCC1)C2	.	.	.	-	-	.
O=C(c1cnccn1)N1CC[C@@H]2[C@H](CO)Nc3ccc(C#Cc4cccnc4)cc3[C@@H]21	-	.	.	-	-	.
C/C(=N/Nc1ccccc1[N+](=O)[O-])c1ccc([N+](=O)[O-])cc1	-	-	-	-	-	51
C[C@@H]1CN([C@@H](C)CO)C(=O)c2cc(C#C[C@@H](C)O)cnc2O[C@@H]1CN(C)C(=O)Cc1ccncc1	-	.	.	-	-	.
CCOc1ccc(C(=O)Nc2cccc(-c3nc4ccccc4[nH]3)c2C)cc1[N+](=O)[O-]	-	-	-	83	-	-
CC(C)C#Cc1cnc2c(c1)C(=O)N([C@H](C)CO)C[C@@H](C)[C@H](CN(C)Cc1ccccc1F)O2	.	.	.	-	-	.
